Test results as given in PubChem BioAssay AID504847 (National Center for Advancing Translational Sciences (NCATS), 2011).
In all, about 400,000 compounds went through this assay and about 3,700 (0.93%) were called active. Inconclusive results (about 3%) are left out. Calls come from the whole dose curve; as a rule, active = well fitted inhibition curve with a large enough effect; inconclusive = small, poorly fitted or top-dose-only effect, or another doubt; inactive = no such curve, though single readings can be large or run the other way. The full list was thinned out, with actives kept by preference.

Target: Vitamin D3 receptor (Homo sapiens) (UniProt P11473)
Test: Inhibitors of the vitamin D receptor (VDR): qHTS
Conditions: VDR-SRC2-3 peptide fluorescence polarization, 2 h; max response, negative = inhibition: active compounds read low
Summary of the method: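 The screen uses fluorescence polarization to detect compounds that interfere with recruitment of the SRC2-3 coactivator peptide to VDR; plates are read after 2 h at room temperature.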
% is set by controls: 0 for no effect and ±100 for the full control effect; potency is the fitted concentration of half-maximal effect.

Vitamin D3 receptor (Homo sapiens), sequence (P11473 whole entry, looked up): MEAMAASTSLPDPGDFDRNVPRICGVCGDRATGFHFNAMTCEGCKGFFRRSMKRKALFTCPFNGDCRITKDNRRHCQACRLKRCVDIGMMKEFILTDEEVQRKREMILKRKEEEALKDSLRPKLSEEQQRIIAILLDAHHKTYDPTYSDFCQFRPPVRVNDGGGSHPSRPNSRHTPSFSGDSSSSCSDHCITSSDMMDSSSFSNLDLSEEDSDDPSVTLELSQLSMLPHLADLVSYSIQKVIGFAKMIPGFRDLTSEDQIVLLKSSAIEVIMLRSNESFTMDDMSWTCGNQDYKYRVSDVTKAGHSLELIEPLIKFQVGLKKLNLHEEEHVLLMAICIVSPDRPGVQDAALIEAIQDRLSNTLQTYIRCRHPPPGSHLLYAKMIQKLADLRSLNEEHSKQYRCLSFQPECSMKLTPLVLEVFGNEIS

SMILES | max response, negative = inhibition | Potency
CC(C)(C)c1ccc(S(=O)(=O)N2CCN(C(=O)c3cc(-c4ccc(Br)cc4)n[nH]3)CC2)cc1 | 0.49% (inactive) | –
CCN(CC)S(=O)(=O)c1ccc2c(c1)nc(CN(C)C(=O)Nc1ccc(Cl)cc1)n2C | 11% (inactive) | –
CC(=O)Oc1c2c(c3c(c1CC=C(C)C)O[C@@]14C(=CC5CC1C(C)(C)OC4(C/C=C(\C)C(=O)O)C5=O)C3=O)OC(C)(CCC=C(C)C)C=C2 (stereo partly drawn) | – | 3.16 µM (active)
Cc1ccc(C(NC(=O)N2CCCC2)C(Cl)(Cl)Cl)cc1F (stereo not drawn) | 6.9% (inactive) | –
CC(=O)NCC(O)c1ccc([N+](=O)[O-])cc1 (stereo not drawn) | -16.9% (inactive) | –
COc1ccccc1CNC(=O)CCCCn1c(=O)c2ccccc2n(CC(=O)Nc2cc(Cl)ccc2C)c1=O | -8.69% (inactive) | –
CC(Nc1ccc(-c2nc(-c3ccco3)no2)cc1[N+](=O)[O-])c1ccccc1 (stereo not drawn) | 0.644% (inactive) | –
COc1cc(CNCCSc2nnnn2C)ccc1OCc1ccc(Cl)cc1Cl | 1.83% (inactive) | –
CCCCC(=O)Nc1c2c(nn1-c1ccc([N+](=O)[O-])cc1)CS(=O)(=O)C2 | -18.5% (inactive) | –
O=C(Nc1ccccc1Cl)/C(Cl)=C(\Cl)S(=O)c1ccccc1 (stereo not drawn) | – | 3.98 µM (active)
Cc1c(Cl)cccc1NC(=O)c1noc2c1CCCC2 | -14.6% (inactive) | –
O=C(NCc1ccccc1)c1cc(-c2cccc(Cl)c2)on1 | -16.6% (inactive) | –
CCCS(=O)(=O)N1CCC(CCOc2ccccc2)(C(=O)OCC)CC1 | -9.73% (inactive) | –
Cc1ccccc1-c1nc(CS(=O)(=O)CC(=O)Nc2cc(Cl)cc(Cl)c2)c(C)o1 | 13% (inactive) | –
O=C(O)[C@@H](S)[C@H](S)C(=O)O | – | 17.8 µM (active)
COc1ccc(C2Nc3ccc(NC(=O)COC(C)=O)cc3C(=O)N2Cc2ccccc2)cc1COc1ccc(NC(C)=O)cc1 (stereo not drawn) | -2.53% (inactive) | –
O=C(CSc1nnnn1C1CCCC1)N1CCCCC1 | 12.7% (inactive) | –
Cc1ccc(C)c(Nc2nnc(-c3ccc(C)c(S(=O)(=O)N4CCCCC4)c3)c3ccccc23)c1 | 2.71% (inactive) | –
Cc1ccc(Cn2c(=O)n(CCCC(=O)NCc3ccccc3Cl)c(=O)c3ccccc32)cc1 | – | 89.1 µM (active)
CCOC(=O)c1sc(NC(=O)CSc2nc(C)cc(C(F)(F)F)n2)c(C#N)c1C | – | 28.2 µM (active)
CN1C(=O)CN2CCc3ccccc3C2c2cc(Cl)ccc21 (stereo not drawn) | -10.7% (inactive) | –
Nc1ccc2c(c1)C(O)c1ccc(Cl)cc1-2 (stereo not drawn) | 1.49% (inactive) | –
O=C(Nc1ccc(N2CCOCC2)cc1)c1ccc(-c2ccccc2[N+](=O)[O-])o1 | -16.6% (inactive) | –
Cc1ccc(-c2noc(-c3nnn(-c4cccc(C(F)(F)F)c4)c3N)n2)cc1 | 7.83% (inactive) | –
Nc1nc2nc(Cl)[nH]c2c(=O)[nH]1 | -11.6% (inactive) | –
CCOc1ccc(NC(=O)c2c(NC(=O)Cc3ccccc3)sc3c2CCC(C)C3)cc1 (stereo not drawn) | – | 79.4 µM (active)
O=C(c1csnn1)N1CCC[C@@]2(CCN(Cc3nccs3)C2)C1 | 1.05% (inactive) | –

SMILES | max response, negative = inhibition | Potency
COc1ccc2c(c1)c(N1CCCC1=O)c(C(=O)Nc1ccccc1C(F)(F)F)n2C | 13.2% (inactive) | –
O=c1cnc2cnc(Nc3ccccc3)nc2n1Cc1ccc(F)cc1 | -4.57% (inactive) | –
Cc1ccc(N2CC(c3nnc(Cc4ccccc4Cl)o3)CC2=O)cc1 (stereo not drawn) | 0.444% (inactive) | –
Cc1oc2ncnc(N3CCOCC3)c2c1C(=O)NCCc1ccccc1 | 9.03% (inactive) | –
Cn1c(=O)[nH]c(=O)c2c1nc(NCCc1ccccc1)n2Cc1ccc(F)cc1 | -22.7% (inactive) | –
CCCCOc1ccc(CN2C(=O)C(=O)c3cc(Br)cc(C)c32)cc1OC | – | 14.1 µM (active)
CC(=O)/C(C)=N\O | -2.4% (inactive) | –
Cc1cccc(OP(=O)(Nc2c(C)n(C)n(-c3ccccc3)c2=O)Oc2cccc(C)c2)c1 | 10.3% (inactive) | –
O=C(C1CC(=O)N(C2CCCCC2)C1)N1CCN(c2ccccc2)CC1 (stereo not drawn) | -11.8% (inactive) | –
COc1ccc2c(c1)C=C(C(=O)NCc1cc(Br)ccc1OC)CO2 | 8.92% (inactive) | –
CCN1CCC(O)(/C=C/c2ccc(C)cc2)C(C(=O)/C=C/c2ccc(C)cc2)C1 (stereo not drawn) | – | 25.1 µM (active)
c1ccc(Cn2nnc3c(N4CCCCC4)ncnc32)cc1 | 7.87% (inactive) | –
CCOc1ccc(S(=O)(=O)N2CCN(C(=S)NCC3CCCO3)CC2)cc1 (stereo not drawn) | 28.2% (inactive) | –
CCCC[C@H]1C(=O)N(c2ccccc2)N(c2ccc(O)cc2)C1=O | – | 10 µM (active)
COc1ccc(OC)c([C@H](O)CNC(=O)CN)c1 | 6.34% (inactive) | –
Oc1c(C(c2ccccc2Cl)N2CCOCC2)sc2nc(-c3ccco3)nn12 (stereo not drawn) | 10.6% (inactive) | –
COc1cc(/C=N/N2CCN(c3ccccc3)CC2)ccc1OC(C)=O | -1.69% (inactive) | –
CC(=O)c1ccc(NS(=O)(=O)c2ccc(-c3cc(C)no3)s2)cc1 | -0.0795% (inactive) | –
CC(Sc1nnc2c(n1)C1CCC2(C)C1(C)C)C(=O)Nc1ccccc1 (stereo not drawn) | -21.5% (inactive) | –
Cc1ccc(-n2c(N)c(C(=O)N3CCOCC3)sc2=S)c(C)c1 | – | 79.4 µM (active)
CCc1ccccc1NC(=O)CSc1nc(C)c(C(=O)Nc2ccccc2)c(-c2ccc(Cl)cc2)c1C#N | 5.32% (inactive) | –
COc1cc(OC)c2c(c1Cl)OC1(C2=O)C(O)=CC(=O)CC1C (stereo not drawn) | 1.06% (inactive) | –
CN1[C@H]2CC(OC(=O)[C@@H](CO)c3ccccc3)C[C@H]1[C@H]1O[C@H]12 (stereo partly drawn) | 7.07% (inactive) | –
CC1CCN(C(=S)c2cccc([N+](=O)[O-])c2)CC1 | 9.7% (inactive) | –
COc1cccc(-c2n[nH]c3c2C(c2cccc(O)c2)N(C)C3=O)c1 (stereo not drawn) | 9.73% (inactive) | –
COC(=O)c1ccc(Cn2c(SCC(=O)N(C)c3ccccc3)nc3ccccc32)cc1 | 14.3% (inactive) | –
